# Data taken from PubChem BioAssay AID1527 (The Scripps Research Institute Molecular Screening Center, 2009).
# About 2,600 (0.9%) of roughly 290,000 compounds were called active. The list comes from a sample in which actives are over-represented; it also holds similar structures and randomly drawn compounds. A number with no mark means an inactive call.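 Rule for the calls: active = inhibition above the mean of all tested compounds plus 3 SD, cutoff set per screening run (cut at about 7.5% in these data); inactive = the rest.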
# Test system: VIM-2 metallo-beta-lactamase (Pseudomonas aeruginosa)
# Test: inhibition of VIM-2 nitrocefin hydrolysis – biochemical, epi-absorbance readout, Pseudomonas aeruginosa enzyme, primary screen (AID 1527);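 note: red hydrolysis product quenches plate fluorescence so inhibitors raise well fluorescence; 0% = enzyme with DMSO and 100% = DMSO without enzyme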
# Conditions: purified VIM-2, nitrocefin hydrolysis, epi-absorbance fluorescence; at 5.6 µM; hits give high values
row,Structure (SMILES),inhibition
1,Nc1c(C(=O)c2cccs2)sc2nsc(SCCN3CCCCC3)c12,13.6% (active)
2,Cc1ccccc1C(CC(=O)c1cccs1)C(C#N)C#N (stereo not given),-2.96%
3,O=C(CSc1ccc(-c2ccco2)nn1)Nc1cccc(F)c1,-1.64%
4,Cc1cc(=O)oc2c1ccc1ccccc12,10.6% (active)
5,COc1ccc(Br)cc1CN1CCN(C(=O)c2cccc(OC)c2OC)CC1,-0.04%
6,Cc1cc(=O)oc2c3c(cc(OCC(=O)N[C@H](C(=O)O)c4ccccc4)c12)OC(C)(C)CC3,1.96%
7,Cc1cc(NC(C)C)n2c(nc3ccccc32)c1C#N,6.91%
8,CC(CCc1ccccc1)NC(=O)c1cnc(Cl)c(Cl)c1 (stereo not given),-3.59%
9,CCc1cc(=O)oc2cc(C)cc(OC(C)C(=O)O)c12 (stereo not given),-2.35%
10,O=C(NCC(=O)N1CCN(c2ccccc2F)CC1)c1cccs1,-3.61%
11,CCn1c(=O)n(CC)c2cc(N3CCCC3)c(NC(=O)c3ccccc3Br)cc21,0.64%
12,CCOc1ccccc1-c1nc(CN2CCC(C(=O)N3CCOCC3)CC2)c(C)o1,-1.39%
13,CCCc1cc(=O)oc2c(C)c(OCC(=O)N3CCC(C(=O)O)CC3)ccc12,-1.65%
14,Cc1ccc(SCC(=O)c2cc(C)c(OC(=S)N(C)C)c(C)c2)cc1,-4.92%
15,Cc1cc(C)c2nc(SCCC#N)nc(C)c2c1,0.46%
16,Cc1ccc2c(C)c(C(=O)N3CCN(c4ccncc4)CC3)oc2c1C,3.45%
17,O=C(Nc1ccc2c(c1)OCCO2)c1cnccn1,-1.18%
18,COc1ccc(-c2cc(C(=O)N(C)Cc3ccc(OC)c(OC)c3OC)c3ccccc3n2)cc1OC,-3.53%
19,COc1cc(NS(=O)(=O)c2ccc(NC(=O)c3ccc([N+](=O)[O-])cc3)cc2)ncn1,-1.86%
20,NC(=O)C1CCN(C(=O)COc2ccc3c4c(c(=O)oc3c2)CCC4)CC1,14.1% (active)
21,COc1ccc(NS(=O)(=O)c2cc3c(cc2C)N(C(C)=O)CCO3)cc1,-3.48%
22,Cc1ccc(Oc2ccc3c(c2)C(=O)N(c2cccc4cccnc24)C3=O)cc1,30.9% (active)
23,COc1ccccc1/C=N\Nc1cc(C)nc(-n2nc(C)cc2C)n1,-5.24%
24,COc1ccc(CC(=O)N/N=C(\C)c2ccccn2)cc1,-3.47%
25,COc1ccccc1NC(=O)c1cc(N2C(=O)C3C4CCC(C4)C3C2=O)ccc1Cl (stereo not given),-0.65%

row,Structure (SMILES),inhibition
1,O=C(/C=C/c1cccc(C(F)(F)F)c1)N1CCN(c2ccccn2)CC1,-1.71%
2,Cc1ccc(NC(=O)CSc2cccc3cccnc23)c(C)c1,-0.55%
3,Cc1c(C)c2c(OCC(=O)N[C@@H](C(=O)O)c3ccccc3)cc3c(c2oc1=O)CCC(C)(C)O3,10.8% (active)
4,CCN(CC)CCCNC(=O)c1cn(C)c2ccc(S(=O)(=O)N(C)C3CCCCC3)cc2c1=O,2.02%
5,O=C(Nn1c(SCc2ccc([N+](=O)[O-])cc2)nc2ccccc2c1=O)c1ccc(F)cc1,1.03%
6,C[C@@H](Nc1nc(-c2ccccc2)nc2c1oc1ccccc12)C(=O)O,-1.13%
7,COc1ccc(COC(=O)c2ccc(Cl)c(S(=O)(=O)N3CCOCC3)c2)cc1F,-3.64%
8,Cc1noc(C)c1CSCC(=O)N(CCC(C)C)c1c(N)n(Cc2ccccc2)c(=O)[nH]c1=O,-3.06%
9,CCCNC(=O)CCc1c(C)nc2c(c(C)nn2-c2ccccc2)c1C,-3.85%
10,COc1ccc(-c2nn(C)c(=O)c3ccccc23)cc1NC(=O)COc1ccccc1,3.19%
11,Cc1cc(=O)oc(C)c1C(=O)NCCN(C)Cc1ccccc1,-1.11%
12,CC(=O)Nc1ccc(Nc2c3ccccc3nc3ccccc23)cc1,9.49% (active)
13,O=C(Nc1ccc(-n2ccnc2P(=O)(O)c2ccccc2)cc1)c1ccccc1Br,21.4% (active)
14,CCOCCCNc1nc(-c2ccccc2)nc2ccccc12,1.44%
15,O=C(NC1CC1)c1ccc2c(c1)NC(=O)c1ccccc1S2,1.27%
16,CC1CN(S(=O)(=O)c2ccc(C(=O)Nc3sccc3C(N)=O)cc2)CC(C)O1 (stereo not given),-1.24%
17,CCN(CC)CCOc1ccc2c(c1)C(=NNC(=O)c1ccccn1)c1cc(OCCN(CC)CC)ccc1-2,29.9% (active)
18,c1ccc(-c2nccc(-c3ccc(-n4cnc5ccccc54)cc3)n2)nc1,59.9% (active)
19,CCOC(=O)C1CCN(c2ncnc3c2oc2ccc(Br)cc23)CC1,-2.16%
20,CCCc1nn2c(=O)cc(CSCC(=O)Nc3cccc(C)c3)nc2s1,0.24%
21,Cc1occc(=O)c1OCc1ccc(F)cc1,-1.42%
22,O=C(NCCc1cccc(F)c1)C1CCCN(c2nc3ccccc3s2)C1 (stereo not given),0.44%
23,CSc1cccc(NC(=O)CN2C(=O)COc3ccc(S(=O)(=O)N4CCOCC4)cc32)c1,-1.26%
24,Oc1ccc(-c2cccc(-c3ccc(O)cc3)c2)cc1,-2.2%
25,O=C(CCC(=O)N/N=C/c1ccc(Br)o1)N/N=C/c1ccc(Br)o1,-1.34%

row,Structure (SMILES),inhibition
1,OC(CN1C2=NCCCN2c2ccccc21)c1ccc(Br)cc1 (stereo not given),-1.66%
2,COC(=O)c1ccc(NC(=O)CSc2nnc(C3CC3)n2C)cc1,-2.19%
3,Cc1cc(NCc2ccco2)n2c(nc3ccccc32)c1C#N,23.1% (active)
4,CN(C(=O)c1cccc([N+](=O)[O-])c1)c1ccccc1C(=O)NCc1ccccc1,-1.36%
5,COc1ccccc1NC(=O)CCN1CCN(c2ccc(Cl)cc2)CC1,0.08%
6,CN(C)CCNc1ccc(-c2n[nH]c(=O)c3ccccc23)cc1[N+](=O)[O-],78.8% (active)
7,CCc1ccc(C2N3CC4([N+](=O)[O-])CN2CC([N+](=O)[O-])(C3)C4(C)C)cc1 (stereo not given),-3.1%
8,CCC(CC)c1nnc(NS(=O)(=O)Cc2ccccc2)s1,-1.98%
9,CCN1CCN(C(=O)Cn2nc(C)n3c(cc4c(OC)cccc43)c2=O)CC1,28.3% (active)
10,CC(CC(=O)N1CCN(c2ccccc2)CC1)S(=O)(=O)c1ccc2c(c1)NC(=O)CS2 (stereo not given),-2.34%
11,COc1ccc(C)cc1S(=O)(=O)N(CC(=O)Nc1cccc([N+](=O)[O-])c1)c1ccc(C)cc1,-0.96%
12,O=c1oc2c(CN3CCCCC3)c(O)ccc2c2c1CCCCC2,-1.98%
13,COc1ccc(OC)c(-n2c(-c3ccn[nH]3)n[nH]c2=S)c1,-0.56%
14,O=C(CNC(=O)OCc1ccccc1)Oc1cc2oc(=O)cc(-c3ccccc3)c2cc1Cl,2.38%
15,Cc1cc(C)c([N+](=O)[O-])cc1-c1ccc(/C=N/NC(=O)c2nonc2N)o1,-3.27%
16,CCOC(=O)N1CCN(Cc2nnc(-c3ccccc3Cl)o2)CC1,-1.67%
17,CCOCCCNc1c(CC)c(C)c(C#N)c2nc3ccccc3n12,12.7% (active)
18,CCCc1[nH]nc2c1C(C1CC=CCC1)C(C#N)=C(N)O2 (stereo not given),1.47%
19,O=C1CC(C(F)(F)C(F)(F)C(F)(F)C(F)(F)F)=Nc2ccccc2N1,-4.82%
20,O=C(CCl)NNc1nc(-c2ccccc2)c2cc(Cl)ccc2n1,-3.67%
21,Cc1cccn2c(=O)c(C=O)c(Nc3ccc(S(N)(=O)=O)cc3)nc12,19.5% (active)
22,Cc1cc(Cl)nc(NC(=O)Nc2cccc(Cl)c2)n1,1.05%
23,COCCNc1cc(NCCOC)c([N+](=O)[O-])cc1[N+](=O)[O-],-3.48%
24,CCOC(=O)C1(Cc2ccccc2C)CCCN(C(=O)CN2C(=O)CSC2=O)C1 (stereo not given),-2.37%
25,CCN(CC)CCCNC(=O)c1cc(-c2cccc(Cl)c2)on1,-2.99%
